hgDAF12 agonist: H. glycines DAF-12 receptor agonists, primary screen, cell-based, luminescence, HEK293, GAL4 fusion, UAS-luciferase. HEK293 GAL4-hgDAF12 UAS-luciferase reporter, agonist luminescence; normalized to butyrate control. activation, % at 6.8 µM. actives 1.8% (n = 370,000). AID 687014, 2013;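 active = activation above a cutoff set at the mean of all screened compounds plus 3 SD, cut at about 10% in these data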;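 note: 0% = DMSO wells and 100% = sodium butyrate wells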
DAX1 inh-1: DAX1 (NR0B1) inhibitors, primary screen, cell-based, HEK293, Gal4-DAX1, luciferase luminescence. HEK293 Gal4-DAX1 luciferase reporter. AID 504766, 2011. inhibition, % at 6.75 µM. actives 0.99% (n = 340,000). Nuclear receptor subfamily 0 group B member 1 (Homo sapiens), P51843;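 active = inhibition above the mean over all tested compounds plus 3 SD, cut at about 4.2% in these data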;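 note: 0% = DAX1-transfected cells with DMSO and 100% = empty-vector control cells with DMSO; inhibition shows as a rise in luminescence from relieved DAX1 repression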
Target sequence (P51843 207-470 limits assumed): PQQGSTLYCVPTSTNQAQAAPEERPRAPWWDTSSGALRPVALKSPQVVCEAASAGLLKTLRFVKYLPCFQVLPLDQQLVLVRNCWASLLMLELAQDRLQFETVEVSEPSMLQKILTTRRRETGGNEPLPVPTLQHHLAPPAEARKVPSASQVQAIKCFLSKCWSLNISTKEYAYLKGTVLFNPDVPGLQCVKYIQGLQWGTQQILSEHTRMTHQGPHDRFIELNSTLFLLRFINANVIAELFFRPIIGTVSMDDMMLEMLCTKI
ssDAF-12 act: S. stercoralis DAF-12 nuclear receptor activators, primary screen, cell-based, luminescence, HEK293, GRIP1 co-expression, lit1-tk-luc. HEK293 ssDAF-12/GRIP1 lit1-tk-luc reporter; % of 3 µM dafachronic acid response. activation, % at 6.8 µM. actives 1% (n = 370,000). Nuclear hormone receptor DAF-12 (Strongyloides stercoralis);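 active = activation above the mean over all tested compounds plus 3 SD, cut at about 0.9% in these data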;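 note: 0% = DMSO-only wells and 100% = 3 µM delta7-dafachronic acid wells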
DAX1 inh-2: DAX1 (NR0B1) inhibitors on StAR promoter, primary screen, cell-based, luminescence, SF-1 (NR5A1), full-length DAX-1; HEK293T StAR-luciferase reporter, SF-1/DAX-1 repression relief; actives 1.1% (n = 370,000); inhibition, % at 6.8 µM;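 active = inhibition above the mean over all tested compounds plus 3 SD, cut at about 3.6% in these data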;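 note: 0% = DAX-1 cells with DMSO and 100% = cells lacking DAX-1 with DMSO; higher inhibition means more luminescence from relief of DAX-1 repression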
SMARCA2 act: SMARCA2 (BRM) function activators, primary screen, cell-based, luminescence, high throughput | actives 1% (n = 370,000) | AID 652017, 2013 | MG213 cells, MMTV-luciferase reporter, dexamethasone, overnight | activation, % at 9.1 µM; in the data active = activation above about 7.8%;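 note: 0% = vehicle wells and 100% = reference activator wells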
hcDAF12 agonist: H. contortus DAF-12 nuclear receptor activators, primary screen, cell-based, luminescence, HEK293, lit1-tk-luc reporter; activation, % at 6.8 µM; HEK293 hcDAF-12 lit1-tk-luc reporter; 0% DMSO, 100% Δ7-dafachronic acid; actives 1.4% (n = 370,000);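 active = activation above the mean of all tested compounds plus 3 SD, cut at about 5.5% in these data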;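 note: 100% = response to 3 µM Δ7-dafachronic acid high control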
DAX1 inh confirm: DAX1 (NR0B1) inhibitors relieving SF-1 repression, confirmation, cell-based, luminescence, HEK293T, full-length DAX-1, SF-1 activated StAR promoter | actives 87% (n = 2,400) | shares compounds with DAX1 inh-2 | AID 652134, 2013 | inhibition, % at 6.8 µM | HEK293T StAR-promoter luciferase reporter, SF-1/DAX-1 repression;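 active = inhibition above the average of every tested compound plus 3 SD, cut at about 3.8% in these data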;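 note: 0% = DAX-1 cells with DMSO and 100% = no DAX-1 control cells with DMSO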
Target sequence (P51843 whole entry, looked up): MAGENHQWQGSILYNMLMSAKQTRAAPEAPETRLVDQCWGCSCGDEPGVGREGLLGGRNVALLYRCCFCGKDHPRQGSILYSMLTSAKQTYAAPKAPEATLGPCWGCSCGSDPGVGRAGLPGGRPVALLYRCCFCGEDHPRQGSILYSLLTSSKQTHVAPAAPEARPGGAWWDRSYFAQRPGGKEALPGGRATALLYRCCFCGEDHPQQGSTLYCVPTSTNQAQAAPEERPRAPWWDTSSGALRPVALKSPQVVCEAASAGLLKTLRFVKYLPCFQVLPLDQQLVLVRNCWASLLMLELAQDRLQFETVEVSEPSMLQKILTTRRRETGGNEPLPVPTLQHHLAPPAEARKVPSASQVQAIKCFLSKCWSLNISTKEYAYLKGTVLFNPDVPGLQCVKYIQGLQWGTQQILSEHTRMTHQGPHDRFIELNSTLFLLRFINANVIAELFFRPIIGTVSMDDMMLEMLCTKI
SF1 mutant ctr: StAR reporter signal changes without DAX1, counter-screen for DAX1 inhibitor project, cell-based, luminescence, AF-2 mutant SF-1, transactivation | shares compounds with DAX1 inh-2 | HEK293 StAR-luciferase, SF-1 AF2 mutant | inhibition, % at 6.8 µM | actives 78% (n = 2,400);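 active = inhibition above the mean of all tested compounds plus 3 SD, cut at about 3% in these data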;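 note: 0% = DAX-1 transfected cells with DMSO and 100% = cells without DAX-1 with DMSO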
SMARCA2 act conf: SMARCA2 (BRM) function activators, confirmation, cell-based, luminescence, triplicate | shares compounds with SMARCA2 act | actives 30% (n = 3,500) | MG213 cells, MMTV-luciferase with dexamethasone, overnight; MG213 cells expressing E1A, Rb sequestered; DMSO wells 0%, reference activator 100% | activation, % at 9.1 µM;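 active = activation above its plate's cutoff, the mean activation of tested wells plus 3 SD, cut at about 7.9% in these data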
VP16 Luc act: GAL4-VP16 luciferase reporter activation, counter-screen for SMARCA2 (BRM) activator project, cell-based, pG5luc, luminescence, high throughput | shares compounds with SMARCA2 act | HEK293 GAL4-VP16 pG5luc reporter; scaled: DMSO wells 0%, SAHA wells 100% | activation, % at 9.1 µM | actives 41% (n = 3,500) | AID 686939, 2013;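 active = activation above the solvent-only control well mean plus 3 SD, averaged across control plates, cut at about 5.2% in these data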
LXR ag: LXR agonists, Gal4 luciferase reporter, confirmation, counter-screen for hcDAF-12 agonist project, cell-based, luminescence, HEK293, H. contortus campaign. shares compounds with hcDAF12 agonist. HEK293 Gal4-LXR tk-luc reporter, 24 h; normalized: DMSO 0%, positive control 100%. activation, % at 6.8 µM. 3,400 tested, under 10 active. AID 743027, 2013;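 active = mean percent activation of the reporter above a cutoff set as the average over tested compounds plus their standard deviation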
hcDAF12 conf: H. contortus DAF-12 receptor agonists, confirmation, cell-based, luminescence, HEK293, lit1-tk-luc, triplicate; activation, % at 6.8 µM; actives 61% (n = 3,400); shares compounds with hcDAF12 agonist; AID 743032, 2013; HEK293 hcDAF-12 lit1-tk-luc reporter; % of Δ7-dafachronic acid response;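 active = mean activation across triplicate tests above the threshold derived from the earlier primary screen, cut at about 5.5% in these data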;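 note: 0% = DMSO only wells and 100% = 3 µM Δ7-dafachronic acid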
hgDAF12 ag: H. glycines DAF-12 receptor agonists, confirmation, cell-based, luminescence, HEK293, GAL4-LBD fusion. HEK293 GAL4-hgDAF12 luciferase reporter, agonist mode; percent of butyrate response. activation, % at 6.8 µM. actives 80% (n = 3,300). shares compounds with hgDAF12 agonist;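 active = mean activation over triplicate wells above the hit cutoff derived from the earlier primary screen, cut at about 11% in these data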;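 note: 0% = DMSO low control and 100% = 2 mM sodium butyrate high control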
LXRb DAF12 ctr: LXR agonists, Gal4 luciferase reporter, confirmation, counter-screen for hgDAF-12 agonist project, cell-based, luminescence, HEK293, H. glycines campaign. AID 743051, 2013. 24 h. 3,300 tested, under 10 active. shares compounds with hgDAF12 agonist. activation, % at 6.8 µM;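 active = mean activation of the triplicate above a set limit carried over from the primary screen, none filed active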
* marks the source's active call; other numbers are inactive results; x = no result given. Rows were chosen to be rich in hits. Some 4.8% of all compounds tested hit in one or more screens of this group.

SMILES	hgDAF12 agonist	DAX1 inh-1	ssDAF-12 act	DAX1 inh-2	SMARCA2 act	hcDAF12 agonist	DAX1 inh confirm	SF1 mutant ctr	hgDAF12 ag	LXRb DAF12 ctr	others
Cc1cc2c(c(=O)o1)C1(C)CC(C)(O2)c2c(cc(C)oc2=O)O1	1.6	x	-0.2	0.4	-3.4	1.8	x	x	x	x
CC(=O)Nc1ccc(-c2cc(NC(C)=O)n(-c3ccccc3)n2)cc1	1.7	-0.2	-0.9	-0.5	1.0	-1.3	x	x	x	x
O=C(CCC(=O)OCC(F)(F)C(F)F)Nc1ccc(F)cc1F	-1.0	0.4	-1.4	0.1	-2.3	-1.8	x	x	x	x
Cc1ccc(/C=N/NC(=O)CNC(=O)c2ccc(S(=O)(=O)N(C)C)cc2)o1	-2.9	2.6	-0.4	-0.8	0.5	-2.8	x	x	x	x
OCCCNc1nc(-c2ccc(Cl)cc2)nc2ccccc12	0.8	-1.0	-1.0	0.1	3.6	-0.5	x	x	x	x
O=C1NC[C@@H](CCCCN2C[C@H](Cc3ccc(O)cc3)N(CCc3ccc(O)cc3)C(=O)C2=O)N(CCc2ccc(O)cc2)C1=O	-3.1	x	-0.6	-0.9	-1.8	-1.3	x	x	x	x
Cc1cc(C)c2[nH]c(=O)c(CN(Cc3cccnc3)C(=S)NCCCN(C)C)cc2c1	1.2	0.0	-1.8	0.6	10.9*	-1.0	x	x	x	x	SMARCA2 act conf=-4.1;VP16 Luc act=1.8
Clc1ccc(/C=C/c2nc3ccccc3[nH]2)cc1	13.6*	-3.0	0.2	4.5*	1.6	7.7*	11.1*	5.8*	13.2*	1.1	LXR ag=1.7;hcDAF12 conf=8.9*
CCn1cc(S(=O)(=O)c2ccc(C)cc2)c(=O)c2cc(F)c(N3CCN(C)CC3)cc21	1.7	0.1	-1.5	0.9	0.5	1.7	x	x	x	x
O=C(CCCOc1ccc(Cl)cc1)N1CCCCC1	3.5	2.2	-1.3	0.6	2.0	1.7	x	x	x	x
COC(=O)c1c(-c2cccnc2)csc1NC(=O)c1ccc2c(c1)OCO2	6.2	0.8	-0.2	8.2*	9.4*	3.0	12.1*	6.8*	x	x	SMARCA2 act conf=7.1;VP16 Luc act=15.3*
CC(=O)c1cccc(NC(=O)c2onc(C)c2Cl)c1	1.3	0.9	-1.0	0.7	0.9	-1.8	x	x	x	x
c1ccc(-c2cc(-c3ccccc3)on2)cc1	18.4*	3.2	1.7*	5.7*	3.7	12.0*	17.9*	11.7*	17.7*	0.9	LXR ag=1.3;hcDAF12 conf=8.0*
Cc1ccc(OCC(=O)N2CCc3ccccc32)cc1	21.8*	2.7	1.6*	5.1*	2.4	10.6*	15.1*	9.1*	13.0*	0.8	LXR ag=1.1;hcDAF12 conf=5.7*
Cc1csc2c(=O)sc(NC(=O)c3ccc(F)cc3Cl)nc12	-0.1	2.7	-1.3	-0.3	10.7*	0.5	x	x	x	x	SMARCA2 act conf=-5.7;VP16 Luc act=-0.3
Cc1ccc(NC(=O)c2sc3ccccc3c2Cl)nc1	19.5*	3.4	0.8	5.1*	1.9	10.3*	10.6*	3.1*	x	x	LXR ag=1.6;hcDAF12 conf=17.6*
COc1ccccc1C(=O)Nc1nnc(-c2ccco2)s1	18.8*	4.5*	2.0*	8.4*	4.3	15.3*	11.9*	9.0*	21.3*	1.1	LXR ag=1.5;hcDAF12 conf=14.1*
CCN=c1scc(-c2ccc(F)cc2)n1/N=C/c1ccccn1	20.7*	1.8	-1.7	6.8*	-2.8	1.9	7.2*	4.8*	7.8	0.4
COc1cccc(OC)c1C(=O)Nc1cccc(-c2ccc(N3CCOCC3)nn2)c1	13.9*	3.0	-0.6	5.1*	3.7	1.8	4.0*	3.4*	9.7	0.4
CC(=O)Nc1ccc(CN(C)c2c(C)nc3ccc(C(=O)N4CCN(C(=O)c5ccco5)CC4)cn23)cc1	1.7	x	-1.1	-0.6	1.1	-0.2	x	x	x	x
c1ccc(-c2cn3ccccc3n2)cc1	14.5*	1.8	0.4	5.0*	7.9*	8.9*	12.2*	8.7*	15.3*	0.7	LXR ag=1.3;hcDAF12 conf=7.4*
COc1ccc(-n2nnnc2SCC(=O)NC(=O)Nc2ccc3c(c2)OCCO3)cc1	6.4	0.6	0.3	0.1	2.7	0.9	x	x	x	x

Source: PubChem BioAssay (The Scripps Research Institute Molecular Screening Center)
